# PubChem BioAssay
# The source made the active and inactive calls. Unless noted, the rule behind the calls is not given here.
# Columns and labels:
# [1] = resazurin metabolic signal in HepG2 cells – cell-based, resazurin fluorescence, 24 h, PK04 Diversity Set, profiling panel (AID 1172); conditions: HepG2 viability, higher = more signal
# [2] = budding yeast growth changes without added modifier – OD600, strain BY4716, 24 h, basal condition, primary screen (AID 1173); conditions: S. cerevisiae BY4716 growth, OD600, 24 h; higher = more signal, called active from +8 up or from −8 down
# [3] = viability profiling in MM1S myeloma cells – cell-based, resazurin fluorescence, basal, 24 h, PK04 Diversity Set, profiling panel (AID 1174); conditions: higher = more signal, called active from +8 up or from −8 down;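 note: MM1S multiple myeloma cell line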
# [4] = target: Dihydroorotate dehydrogenase (quinone), mitochondrial (Plasmodium falciparum (isolate 3D7)) (UniProt Q08210); test: inhibition of P. falciparum DHODH – biochemical, C-terminal His tag, absorbance 600 nm, primary screen (AID 1175); conditions: PfDHODH enzyme, DCIP absorbance 600 nm; higher = more signal, called active from +8 up or from −8 down;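 note: recombinant parasite enzyme with a five histidine tag at its C terminus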
# Chain of Dihydroorotate dehydrogenase (quinone), mitochondrial (Plasmodium falciparum (isolate 3D7)) (Q08210 whole entry, looked up): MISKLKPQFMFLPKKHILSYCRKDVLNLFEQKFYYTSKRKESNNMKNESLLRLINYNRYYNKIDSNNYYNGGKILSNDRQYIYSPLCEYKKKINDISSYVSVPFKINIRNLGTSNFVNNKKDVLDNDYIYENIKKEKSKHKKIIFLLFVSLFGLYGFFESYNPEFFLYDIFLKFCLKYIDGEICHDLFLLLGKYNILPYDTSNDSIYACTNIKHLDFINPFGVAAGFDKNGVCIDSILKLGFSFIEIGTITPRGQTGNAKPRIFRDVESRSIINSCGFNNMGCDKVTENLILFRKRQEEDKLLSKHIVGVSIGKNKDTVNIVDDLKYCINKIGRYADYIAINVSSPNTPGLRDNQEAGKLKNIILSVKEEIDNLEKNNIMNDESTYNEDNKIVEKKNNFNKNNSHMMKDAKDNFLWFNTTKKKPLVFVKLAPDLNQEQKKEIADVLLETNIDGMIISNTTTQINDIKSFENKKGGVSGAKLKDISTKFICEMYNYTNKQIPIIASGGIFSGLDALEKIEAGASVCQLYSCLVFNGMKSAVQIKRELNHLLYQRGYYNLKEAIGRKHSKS
# [5] = inhibition of PAO1 biofilm formation – strain PAO1, LB-PBS medium, absorbance 600 nm, primary screen (AID 1176); conditions: P. aeruginosa PAO1 growth/biofilm, A600, 12 h; higher = more signal
# [6] = growth modulation of vineyard yeast isolate – strain RM11-1a, OD600, basal, 24 h, primary screen (AID 1177);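 note: cultures grown under basal conditions with no added stressor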; conditions: S. cerevisiae RM11-1a growth, OD600, 24 h; higher = more signal, called active from +8 up or from −8 down
# [7] = growth of efflux-deficient E. coli DRC39 – strain DRC39, OD650, 24 h, E. coli filamentation inducers, primary screen (AID 1178);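 note: growth measured as culture turbidity by optical density at 650 nm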; conditions: E. coli DRC39 acrAB, higher = more signal, called active from +8 up or from −8 down
# [8] = growth of efflux-deficient E. coli DRC39 – strain DRC39, OD650, 48 h, E. coli filamentation inducers, primary screen (AID 1179);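 note: screen aims at cell division blockers that make cells filament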; conditions: E. coli DRC39 delta-acrAB growth, higher = more signal, called active from +8 up or from −8 down
# [9] = viability profiling in RPMI8226 myeloma cells – cell-based, resazurin fluorescence, basal, 24 h, PK04 Diversity Set, profiling panel (AID 1180); conditions: higher = more signal;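 note: RPMI8826 multiple myeloma cell line at 5000 cells per well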
# [10] = target: E3 ubiquitin-protein ligase XIAP (Homo sapiens) (UniProt P98170); test: small molecules binding XIAP protein – biophysical, small-molecule microarray, fluorescence 635 nm, primary screen (AID 1181); conditions: higher = more signal;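 note: score merges 667 nm emission and signal to noise over triplicate slides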
# Chain of E3 ubiquitin-protein ligase XIAP (Homo sapiens) (P98170 whole entry, looked up, the tested form may be a part): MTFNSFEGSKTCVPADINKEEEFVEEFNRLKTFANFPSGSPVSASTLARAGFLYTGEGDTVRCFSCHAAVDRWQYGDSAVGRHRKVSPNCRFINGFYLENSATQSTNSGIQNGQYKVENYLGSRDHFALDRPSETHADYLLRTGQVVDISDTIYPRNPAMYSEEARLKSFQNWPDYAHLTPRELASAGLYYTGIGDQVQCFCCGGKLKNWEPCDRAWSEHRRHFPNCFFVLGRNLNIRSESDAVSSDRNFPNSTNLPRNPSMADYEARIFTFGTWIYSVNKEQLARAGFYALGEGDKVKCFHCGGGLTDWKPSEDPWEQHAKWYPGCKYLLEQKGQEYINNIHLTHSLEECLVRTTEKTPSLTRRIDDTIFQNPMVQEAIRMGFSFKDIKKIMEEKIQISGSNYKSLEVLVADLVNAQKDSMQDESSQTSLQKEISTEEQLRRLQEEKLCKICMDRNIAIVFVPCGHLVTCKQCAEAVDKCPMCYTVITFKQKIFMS
# [11] = tested on: XIP peptide (Xip251-270) binding; test: XIP fragment 251-270 binding compounds – biochemical, small-molecule microarray, fluorescence 635/667 nm, 0.1 µg/mL protein, primary screen (AID 1182); conditions: fluorescent protein binding, 635 nm, higher = more signal, called active from +8 up or from −8 down
# [12] = tested on: XIP peptide (Xip251-270); test: compounds binding XIP fragment 251-270 – biochemical, small-molecule microarray, fluorescence 635/667 nm, 0.5 µg/mL protein, primary screen (AID 1183); conditions: fluorescence 635 nm, higher = more signal
# [13] = blood-stage malaria parasite viability loss – strain 3D7, DAPI fluorescence, 100 nL, primary screen (AID 1184);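 note: parasites grown inside human red blood cells in medium with human serum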; conditions: P. falciparum 3D7 growth, 3 d, higher = more signal
# [14] = target: Homeobox protein Hox-A13 (Mus musculus) (UniProt Q62424); test: disruptors of Hoxa13 oligonucleotide interaction – biochemical, fluorescence polarization, labeled oligonucleotide, primary screen (AID 1185); conditions: Hoxa13:DNA binding, 15 min, higher = more signal, called active from +8 up or from −8 down
# Chain of Homeobox protein Hox-A13 (Mus musculus) (Q62424 whole entry, looked up): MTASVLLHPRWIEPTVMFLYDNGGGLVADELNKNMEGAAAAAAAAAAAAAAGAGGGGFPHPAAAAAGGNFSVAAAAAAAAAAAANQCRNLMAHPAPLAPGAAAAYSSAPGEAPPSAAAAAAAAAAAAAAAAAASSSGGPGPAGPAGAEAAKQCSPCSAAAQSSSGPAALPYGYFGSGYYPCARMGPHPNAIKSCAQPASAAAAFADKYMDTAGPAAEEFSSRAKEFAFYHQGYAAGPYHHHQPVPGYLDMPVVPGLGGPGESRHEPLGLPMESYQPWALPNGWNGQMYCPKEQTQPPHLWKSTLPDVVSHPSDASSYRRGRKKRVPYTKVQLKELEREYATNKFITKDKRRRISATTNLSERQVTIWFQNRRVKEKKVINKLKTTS
# [15] = blockers of DNA damage checkpoint Chk1 activation – imaging, HeLa, hydroxyurea, phospho-Chk1 antibody, percent positive cells, primary screen (AID 1186); conditions: hydroxyurea-induced phospho-Chk1 immunofluorescence imaging, higher = more signal
# [16] = blockers of DNA damage checkpoint Chk1 activation – imaging, HeLa, hydroxyurea, phospho-Chk1 nuclear intensity, primary screen (AID 1187); conditions: hydroxyurea-induced phospho-Chk1 immunofluorescence imaging, higher = more signal
Structure (SMILES),z-score [1],z-score [2],z-score [3],composite z-score [4],z-score [5],z-score [6],z-score [7],z-score [8],z-score [9],composite z-score [10],composite z-score [11],composite z-score [12],z-score [13],z-score [14],z-score [15],z-score [16]
COC(=O)[C@H](Cc1ccccc1)N[C@H](/C=C/C1CC1)[C@@H](O)Cc1ccccc1,1,-4.55 (inactive),1.2 (inactive),1.14 (inactive),-0.708 (inactive),-1.44 (inactive),1.58 (inactive),0.398 (inactive),0.663,-0.195,-0.126 (inactive),0.34,-0.873,-5.24 (inactive),-0.748 (inactive),-0.39 (inactive)
CC(C)OC(=O)C=C1C[C@@H](c2cccc(Cl)c2)O[C@@H](c2cccc(Cl)c2)O1,-0.307,-2.84 (inactive),0.147 (inactive),-0.516 (inactive),0.959 (inactive),-0.587 (inactive),-0.581 (inactive),0.323 (inactive),-1.03,0.0307,0.262 (inactive),-0.226,-0.642,-2.09 (inactive),0.193 (inactive),-0.0046 (inactive)
O=c1cccc(-c2ccccc2Cl)o1,-0.611,-2.25 (inactive),-0.111 (inactive),-0.316 (inactive),-0.0043 (inactive),-0.234 (inactive),-0.366 (inactive),-0.608 (inactive),-0.698,-0.0999,-0.143 (inactive),-0.231,0.382,-0.226 (inactive),0.266 (inactive),-0.26 (inactive)
COCCOC(=O)N1C(=O)[C@@]2(c3cc(C#CC4=CCCCC4)ccc31)[C@H](c1ccc(OCCO)cc1)N1[C@H](c3ccccc3)[C@H](c3ccccc3)OC(=O)[C@H]1[C@@H]2C(=O)N1CCc2cc(OC)c(OC)cc2C1,-0.248,0.683 (inactive),-0.607 (inactive),-0.0879 (inactive),2.68 (inactive),4.26 (inactive),0.118 (inactive),0.796 (inactive),0.474,-0.0872,0.411 (inactive),0.64,-2.06,3.66 (inactive),-0.0561 (inactive),-0.0158 (inactive)
COCCOC(=O)N1C(=O)[C@@]2(c3ccccc31)[C@H](c1ccc(OCCO)cc1)N1[C@H](c3ccccc3)[C@H](c3ccccc3)OC(=O)[C@H]1[C@@H]2C(=O)N1CCc2cc(OC)c(OC)cc2C1,-0.14,1.57 (inactive),0.102 (inactive),-2.08 (inactive),1.79 (inactive),2.94 (inactive),0.43 (inactive),0.736 (inactive),0.994,-0.153,0.933 (inactive),0.919,-2.15,2.01 (inactive),0.147 (inactive),0.0081 (inactive)
C=CC[C@]1(C(N)=O)N=C(c2ccc(OCCCO)cc2)O[C@H]1c1ccccc1,-0.095,-0.496 (inactive),-0.0113 (inactive),0.867 (inactive),0.248 (inactive),-0.412 (inactive),0.247 (inactive),-0.875 (inactive),-0.52,-0.0749,0.672 (inactive),0.787,-1.09,-6.17 (inactive),0.344 (inactive),0.327 (inactive)
CO[C@H]1O[C@H](CO)[C@@H](OC(=O)Nc2ccccc2)[C@@H]2OC(=O)[C@@H](Cc3ccc4ccccc4c3)C/C=C/C[C@H](Cc3ccc4ccccc4c3)C(=O)O[C@@H]12,-1.72,-0.456 (inactive),-0.588 (inactive),-2.21 (inactive),0.509 (inactive),-0.474 (inactive),1.13 (inactive),1.09 (inactive),-1.15,1.54,1.97 (inactive),0.748,-0.492,-3.03 (inactive),-0.956 (inactive),-0.96 (inactive)
COc1cc2c(cc1O)C=[N+](Cc1cc3c(cc1Br)OCO3)CC2,-0.532,0.384 (inactive),-1.29 (inactive),0.707 (inactive),0.0898 (inactive),0.593 (inactive),-0.31 (inactive),-0.3 (inactive),-0.566,-0.252,-0.105 (inactive),1.1,-1.88,-3.19 (inactive),-0.126 (inactive),-0.203 (inactive)
COC(=O)[C@]1(Cc2ccccc2)N=C(c2ccc(OCCCO)cc2)O[C@@H]1c1ccccc1N=[N+]=[N-],-2.66,-1.45 (inactive),-4.47 (inactive),1.16 (inactive),1.69 (inactive),0.285 (inactive),0.2 (inactive),-1.19 (inactive),-7.02,0.336,0.062 (inactive),0.685,-2.27,-2.66 (inactive),-0.566 (inactive),-0.724 (inactive)
